# Data: the supplement of paper PMC10127200
# Counter-ions that a name gives are not always drawn.
# Legend:
# Experiment in all cases: Euclidean distance of Cell Painting phenotypic profile (signed KS, 77 features) to DMSO centroid (dimensionless distance); higher = stronger phenotypic change vs DMSO (phenoactivity)
# Conditions in all cases: 48 h; 5 or 10 uM (library dependent)
# 786-O = test system: 786-O
# In short: (§1)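 Harmony extracted 77 features from 20X confocal images (9 fields/well) of stained cells, scoring each as a signed Kolmogorov-Smirnov statistic against same-plate vehicle wells. The cells, five cancer lines and a healthy fibroblast line, had received library compounds for 48 h at 10 or 5 uM depending on library, with 0.1% DMSO final. Phenoactivity is the Euclidean distance from each plate-position-corrected, correlation-weighted, top-dose replicate-averaged profile to the median vehicle profile.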
# A549 = test system: A549
# In short: as §1
# DU145 = test system: DU145
# In short: as §1
# FB = test system: FB
# In short: as §1
# HEPG2 = test system: HEPG2
# In short: as §1
# OVCAR4 = test system: OVCAR4
# In short: as §1
Structure (SMILES),Euclidean distance (786-O),Euclidean distance (A549),Euclidean distance (DU145),Euclidean distance (FB),Euclidean distance (HEPG2),Euclidean distance (OVCAR4)
CN(C)C(=O)Oc1cc(OC(=O)N(C)C)cc(C(O)CNC(C)(C)C)c1 (stereo not given) [Bambuterol HCl],0.701,0.719,1.13,1.12,0.521,1.48
Cl[TeH]1(Cl)(Cl)OCCO1.N,1.48,1.83,2.01,1.31,1.27,2.09
C[C@H]1O[C@H](O[C@H]2[C@H](O)[C@@H](O)[C@@H](O)[C@H](O)[C@@H]2O)[C@@H](N)C[C@@H]1NC(=N)C(=O)O [Kasugamycin hydrochloride],1.08,0.816,0.855,1.2,0.528,0.934
CCN(CC)C(=O)c1ccc(C2=CC3(CCNCC3)Oc3cccc(O)c32)cc1,0.588,1.87,0.833,0.776,1.75,0.973
"CN1CCc2cc3c(cc2C1C1OC(=O)c2c1ccc1c2OCO1)OCO3 (single isomer, unassigned; (+)) [(+)-Bicuculline]",1.27,0.94,0.878,0.836,0.778,1.48
CN1C(=O)COc2c(C(=O)NC3CN4CCC3CC4)cc(Cl)cc21 (stereo not given) [Azasetron HCl],0.735,0.632,0.582,0.666,0.533,0.74
NC(=O)CN1CCCC1=O [Piracetam],1.42,0.813,0.735,1.08,0.792,1.01
CC(=O)Nc1ccc(OC[C@](C)(O)C(=O)Nc2ccc([N+](=O)[O-])c(C(F)(F)F)c2)cc1 [Andarine],1.46,1.78,0.858,0.758,0.703,1
Cc1sc2c(c1C)C(c1ccc(Cl)cc1)=N[C@@H](CC(=O)OC(C)(C)C)c1nnc(C)n1-2,3.44,2.14,2.03,3.52,1.96,1.96
C[N+]12CCC(CC1)C(OC(=O)C(O)(c1ccccc1)c1ccccc1)C2 (stereo not given) [Clidinium Bromide],0.785,0.788,0.87,0.845,0.445,0.671
Clc1ccc(C(OCCN2CCCCC2)c2ccccc2)cc1 (stereo not given) [Cloperastine hydrochloride],0.838,1.16,1.16,0.914,1.43,1.16
CNC1CC(N)C(O)C(OC2OC(CO)C(O)C3OC4(OC(C(N)CO)C(O)C(O)C4O)OC23)C1O (stereo not given) [Hygromycin B],1.63,1.19,1.02,2.53,1.3,1.24
O=[N+]([O-])c1ncc[nH]1 [Azomycin],1.03,1.17,1.36,1.09,1.54,0.81
[O-][n+]1ccccc1[S-].[O-][n+]1ccccc1[S-].[Zn+2] [Zinc Pyrithione],6.27,4.94,7.6,6.01,5.34,6.33
Oc1cc(Cl)ccc1Oc1ccc(Cl)cc1Cl [Triclosan],0.695,0.668,0.877,1.15,0.546,1.07
C=C(C)[C@@H]1[C@H]2OC(=O)[C@@H]1[C@]1(O)C[C@H]3O[C@]34C(=O)O[C@H]2[C@]14C [Picrotoxinin],1.37,1.86,0.846,0.954,0.815,1.26
O=C(O)CNC(=O)C1C(=O)N(C2CCCCC2)C(=O)N(C2CCCCC2)C1=O,1.18,0.61,1.4,1.16,1.1,0.706
CCCN1CCO[C@@H]2c3cc(O)ccc3OC[C@H]21,0.455,0.629,0.762,0.945,0.824,0.818
CN1CCN(c2nc3ccccc3nc2Cl)CC1,0.803,1.25,1.04,0.897,0.638,1.52
C[C@](O)(COc1ccc(C#N)cc1)C(=O)Nc1ccc(C#N)c(C(F)(F)F)c1,1.54,1.28,0.792,1.72,1.24,1.74
C=C[C@H]1CN2CC[C@H]1C[C@H]2[C@H](O)c1ccnc2ccccc12 [Cinchonidine],1.49,0.828,1.16,1.09,0.521,1.1
CC(NC(C)(C)C)C(=O)c1cccc(Cl)c1 (stereo not given) [Amfebutamone (Bupropion) HCl],1.39,0.604,0.844,0.936,0.484,1.02
Cn1c(COP(=O)(NCCBr)NCCBr)cnc1[N+](=O)[O-] [Evofosfamide (TH-302)],1.45,2.69,0.904,1.3,1.86,2.84

Structure (SMILES),Euclidean distance (786-O),Euclidean distance (A549),Euclidean distance (DU145),Euclidean distance (FB),Euclidean distance (HEPG2),Euclidean distance (OVCAR4)
C[C@@]12N[C@@H](Cc3ccccc31)c1ccccc12 [(-)-MK 801 Maleate],1,1.63,1.84,3.8,1.69,4.43
O=c1[nH]c2ccccc2n1CCCN1CCC(n2c(=O)[nH]c3cc(Cl)ccc32)CC1 [Domperidone],1.75,1.18,2.1,1.14,0.776,1.67
CC(C)OC(=O)[C@H](C)N[P@](=O)(CO[C@H](C)Cn1cnc2c(N)ncnc21)Oc1ccccc1 [Tenofovir Alafenamide (GS-7340)],1.71,1.16,1.44,1.85,2.92,1.58
C[C@]12CC[C@H](O)C[C@H]1CC[C@@H]1[C@@H]2C[C@@H](O)[C@]2(C)[C@@H](C3=CC(=O)OC3)CC[C@]12O [Digoxigenin],6.59,5.09,7.21,3.92,3.09,5.51
CC(Cc1ccc(O)cc1)NCC(O)c1cc(O)cc(O)c1 (stereo not given) [Fenoterol hydrobromide],0.772,0.319,0.524,0.734,0.461,0.781
Cc1cc(C(C#N)c2ccc(Cl)cc2)c(Cl)cc1NC(=O)c1cc(I)cc(I)c1O (stereo not given) [Closantel],1.21,0.707,0.758,0.654,0.749,0.648
COC(=O)C[C@](O)(CCC(C)(C)O)C(=O)O[C@@H]1C(OC)=C[C@]23CCCN2CCc2cc4c(cc2[C@H]13)OCO4 [Harringtonine],3.42,3.22,4.37,3.78,3.46,3.73
COc1ccc(C=O)cc1 [p-Anisaldehyde],1.24,0.754,0.627,0.751,0.785,1.16
CN1[C@@H]2CC[C@H]1C[C@@H](OC(=O)C(CO)c1ccccc1)C2 (stereo not given in full) [Atropine sulfate monohydrate],0.718,0.691,0.677,0.688,0.719,1.53
O=P1(N(CCCl)CCCl)NCCCO1 (stereo not given) [Cyclophosphamide Monohydrate],1.18,0.863,1.62,0.969,2.05,1.07
C[S+]([O-])CCCCN=C=S (stereo not given) [sulforaphane],1.73,1.68,1.89,2.33,2.6,1.58
CC(=O)Nc1ccc(Cc2ccc(NC(C)=O)cc2)cc1,1.08,2.27,0.674,0.9,0.667,1.25
CC(=O)OC12COC1CC(O)C1(C)C(=O)C(O)C3=C(C)C(O)CC(O)(C(OC(=O)c4ccccc4)C21)C3(C)C (stereo not given) [10-Deacetylbaccatin-III],1.79,1.11,0.834,1.7,1.38,1.4
NC[C@H](CC(=O)O)c1ccc(Cl)cc1 [(R)-baclofen],1.58,1.05,0.675,1.01,0.87,1.1
C[C@H]1CNCCc2ccc(Cl)cc21 [Lorcaserin HCl],1.56,0.972,1.3,0.956,1.2,0.917
Cc1ccc(/N=C/N(C)/C=N/c2ccc(C)cc2C)c(C)c1 [Amitraz],0.966,0.885,0.902,0.718,0.47,0.684
C/C=C(\C)C(=O)N[C@@H](c1ccccc1)[C@@H](O)C(=O)O[C@H]1C[C@@]2(O)[C@@H](OC(=O)c3ccccc3)[C@@H]3[C@]4(OC(C)=O)CO[C@@H]4C[C@H](O)[C@@]3(C)C(=O)[C@H](OC(C)=O)C(=C1C)C2(C)C [Cephalomannine],2.74,3.24,3.48,2.32,2.11,2.98
CNC(C)Cc1ccccc1OC (stereo not given) [Methoxyphenamine Hydrochloride],0.913,1.83,0.725,1.38,0.34,2.5
C[N+]1(C)[C@@H]2C[C@@H](OC(=O)[C@H](CO)c3ccccc3)C[C@H]1[C@@H]1O[C@@H]12 [Methscopolamine],0.909,0.693,0.721,0.773,0.666,1.04
Oc1ccc(Cl)cc1Cc1cc(Cl)ccc1O [Dichlorophene],0.835,1.05,1.3,1.16,0.516,1.18
NCCCNCCSP(=O)(O)O [Amifostine],2.98,1.18,1.66,1.8,1.22,1.31
N#Cc1nn(-c2c(Cl)cc(C(F)(F)F)cc2Cl)c(N)c1[S+]([O-])C(F)(F)F (stereo not given) [Fipronil],0.855,1.11,0.897,1.05,0.591,0.894
